In the library only some 20% were active in any assay of this set; here they are far more common.
Shiga inhibitor = A qHTS for Small Molecule Inhibitors of Shiga Toxin | Vero cells, Shiga toxin protein synthesis inhibition reporter | inhibition, % at 38.7 µM | 290,000 tested, 9.2% active | AID 2315, 2010; in the data active = inhibition mostly above about 28%, no sharp cut-off; inactive = mostly below about 43%; also: 0% is about no effect
Pf growth 48h = Primary qHTS for delayed death inhibitors of the malarial parasite plastid, 48 hour incubation; P. falciparum luciferase growth in erythrocytes, 48 h; Potency, µM (top dose mostly 28.7 µM), without a hit: top-dose activity change, negative = inhibition, hits mostly inhibitors; 310,000 tested, 5.9% active; AID 504832, 2011; also: potency is read from the fitted curve at half-maximal effect; % is scaled to controls: 0 for no effect and ±100 for the full control effect
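Read-out is firefly luciferase luminescence from an integrated reporter in P. falciparum, so falling signal marks reduced parasite growth. Infected erythrocytes were at 2% hematocrit and 0.1% parasitemia (final) in Albumax-supplemented RPMI 1640.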
HCMV inh = qHTS Assay for inhibitors of the human cytomegalovirus (HCMV); 410,000 tested, 4.5% active; HFF cells, HCMV-luciferase reporter, 72 h; stronger effect = lower value; activity change, negative = inhibition, % at 57.5 µM; in the data active = activity change below about -60%; inconclusive = no clear call, values can overlap the other calls; inactive = above about -39%; also: % is scaled to controls: 0 for no effect and ±100 for the full control effect
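Luciferase read-out from HCMV-luciferase-infected HFFs (MOI 1 PFU/cell) 72 h post infection at 37C; compounds added after 16 h cell attachment; activity normalized between buffer-only basal and Salinomycin (10uM) inhibitor controls.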
Pf growth 96h = Primary qHTS for delayed death inhibitors of the malarial parasite plastid, 96 hour incubation; P. falciparum luciferase reporter growth, 96 h; Potency, µM (series often up to 28.7 µM), for inactives: at the highest dose activity change, negative = inhibition, hits mostly inhibitors; 320,000 tested, 6.9% active; also: potency is read from the fitted curve at half-maximal effect; % is scaled to controls: 0 for no effect and ±100 for the full control effect
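P. falciparum expressing integrated firefly luciferase grown in erythrocytes (2% hematocrit, 0.05% parasitemia final) with compounds for 96 hours at 37 C, 5% CO2. Growth inhibition read as loss of luminescence after adding luciferase detection reagent.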
CHX counter = Cycloheximide Counterscreen for Small Molecule Inhibitors of Shiga Toxin; cell reporter, cycloheximide protein synthesis inhibition counterscreen; max response, %; 300,000 tested, 12% active; AID 2314, 2010; in the data active = max response mostly above about 13%, no sharp cut-off; inactive = mostly below about 14%; also: read at 38.3 µM for the half of the compounds with a filed dose; 0% is about no effect
* hit, by the source's call; ? = inconclusive; . = not tested or not shown; [ ] = dose if it differs, or a comment. Unless noted, calls follow the shape of the dose curve; as a rule, active = well fitted inhibition curve with a large enough effect; inconclusive = small, poorly fitted or top-dose-only effect, or another doubt; inactive = no such curve, though single readings can be large or run the other way.

SMILES	Shiga inhibitor	Pf growth 48h	HCMV inh	Pf growth 96h	CHX counter
COc1cc(/C=N/NC(=S)Nc2cccc(C(=O)O)c2)cc(OC)c1OC	-2.1	41.0%	26.2	-0.6%	5.9
Fc1ccccc1N1CCN(Cc2cnc(Cl)s2)CC1	-4.3	3.9%	40.9	24.9%	-2.5
O=C1N=C(N2CCOCC2)S/C1=C\c1ccncc1	-3.2	?	-36.4	?	17.6
COC(=O)C1=C(C)N(Cc2ccccc2)C(=NCC(C)C)N[C@H]1c1ccc(Br)cc1	0.9	?	.	54.2%	-4.5
CCOC(=O)C1(C)CCN1C(=O)c1ccc2ccccc2c1 (stereo not given)	.	.	101.2	.	.
Cc1ccc(CNC(=O)c2cc(-c3ccccc3)nn2CC2CC(c3cccc([N+](=O)[O-])c3)=NO2)cc1 (stereo not given)	.	.	17.3	.	.
Cc1ccc(NC(=O)CCN2C(=O)c3ccccc3Sc3ncccc32)cc1	5.8	-23.8%	?	?	11.0
COC(=O)c1cccc(C23CC4(C2)[C@H](CN(Cc2ccc(C(F)(F)F)cc2)[C@@H]4c2ccccc2)C3c2ccc(C(F)(F)F)cc2)c1 (stereo not given in full)	13.8	10.4µM*	-94.2*	?	-4.6
COC(=O)c1cccc(NC(=O)c2cccc([N+](=O)[O-])c2)c1	.	69.4%	28.4	28.1%	2.2
O=C(NC(=S)Nc1ccccc1Br)C1CCCCC1	.	.	74.6	.	.
CCc1ccc(-c2cc(C(F)(F)F)n3nc(C(=O)Nc4cnn(Cc5ccc(C)cc5)c4)cc3n2)s1	-9.8	.	.	4.65µM*	-6.3
CC(C)CCOc1ccc(N)cc1	23.8*	.	.	.	12.3*
NC(=O)c1ccc(NC(=O)c2cnc3ccccc3n2)cc1	79.7*	88.0%	117.0	95.6%	36.8*
O=C(NCc1ccc(Cl)cc1)c1cnc(N2CCOCC2)c2ccccc12	.	.	-21.1	.	.
O=C(O)c1ccc(/C=C/c2ccc3cccc(O)c3n2)cc1	81.9*	179.1%	9.6	1.4%	41.1*
COc1cc(OC)c(NC(=O)c2cccc(F)c2)cc1Cl	31.0	15.0%	7.9	39.8%	9.6
Cc1nn(-c2ccccn2)c2c1C(c1ccccc1Cl)C1=C(N2)c2ccccc2C1=O (stereo not given)	-5.1	?	-15.2	11.7µM*	-1.1
COc1ccc(NC(=O)CN(C)C(=O)CNC(=O)c2ccc3ccccc3c2)cc1	.	65.2%	30.1	41.7%	.
O=C(Cc1ccccc1[N+](=O)[O-])NCc1ccccc1Cl	95.4*	75.4%	82.4	212.0%	54.5*
CCOC(=O)N1CCN(c2ncc3c(n2)CC(c2ccc(Cl)cc2)CC3=O)CC1 (stereo not given)	.	.	-103.5*	.	.
CC(=O)OCC1(C)CN(c2ccccc2)NC1=O (stereo not given)	4.7	30.1%	-62.1*	108.6%	10.4
CCN(CC)CCNC(=O)c1cccc(NC(=O)C(=O)c2cc(Br)ccc2NC(C)=O)c1	-11.9	10.4µM*	-34.4	?	-4.4
COc1ccc(C(C(=O)NCc2ccccc2)N(C(=O)Cn2nnc3ccccc32)c2ccc(OC)cc2)cc1 (stereo not given)	.	.	-12.0	.	.
Brc1ccccc1OCCOc1cccc2cccnc12	68.0*	82.3%	-10.1	-15.7%	16.4*
CC(=O)Nc1ccc(OCC(O)CN2C(C)CCCC2C)cc1 (stereo not given)	-2.7	21.5%	-25.7	52.3%	19.9*
SMILES	Shiga inhibitor	Pf growth 48h	HCMV inh	Pf growth 96h	CHX counter
O=C(CN(C(=O)c1nsc(Cl)c1Cl)c1ccc(F)cc1)NC1CCCC1	-4.5	10.0%	16.8	?	3.3
CC12CC3CC(C)(C1)CC(C(=O)N1CCN(C(=O)C4CCCO4)CC1)(C3)C2 (stereo not given)	-6.4	3.1%	59.9	?	-6.1
COC(=O)c1cn[nH]c1NC(=S)Nc1ccccc1C	92.1*	128.8%	51.5	131.6%	44.7*
CCOC(=O)N1CCC(NC(=O)CSCc2nc(-c3ccc(C)cc3)oc2C)CC1	2.1	-10.9%	-63.2*	33.8%	-1.8
O=C(O)CCCC(=O)NS(=O)(=O)c1ccc(Cl)cc1	-13.3	.	18.7	15.6%	-2.1
Cc1ccc(S(=O)(=O)NCCc2nnc3ccc(SCC(=O)Nc4c(C)cc(C)cc4C)nn23)cc1	.	.	17.0	.	.
Cc1nn(CC(=O)N2CCN(S(=O)(=O)c3ccccc3)CC2)c(C)c1[N+](=O)[O-]	.	13.9%	0.0	-8.3%	.
CCCCN(CC)C(=O)c1ccc(Cl)c(Cl)c1	29.2	-5.2%	-28.5	.	14.4*
COc1ccc(S(=O)(=O)c2cnc3ccccc3n2)cc1	16.4	?	44.1	13.1µM*	2.5
Cc1cccc(CCNS(=O)(=O)c2ccc3c(c2)CCN3C(=O)CCC(=O)O)c1	4.5	7.6%	.	?	-2.3
COc1ccccc1CNc1cc(-c2ccccc2)ccc1OC	-8.5	?	-13.8	9.28µM*	5.7
O=C(NCC1(c2ccccc2)CCCC1)c1cccc(Br)c1	-15.1	?	?	?	-3.5
Clc1cccc(CNc2nc(-c3cccnc3)nc3ccccc23)c1	-4.5	?	?	?	-5.1
Cc1ccc(C)c(NC(=S)N2CCN(S(C)(=O)=O)CC2)c1	-5.1	6.1%	-8.4	20.3%	8.5
Cc1ccc(-c2csc(N3CCC[C@@H]3C(=O)NCCn3c(-c4ccncc4)nc4ccccc43)n2)cc1	-2.9	?	-8.4	3.29µM*	1.0
COc1cc(C(C(=O)NCc2ccccc2)N(Cc2ccco2)C(=O)c2cnccn2)cc(OC)c1OC (stereo not given)	8.2	9.28µM*	27.6	9.0%	-2.2
CCN(c1ccccc1)S(=O)(=O)c1cccc(C(=O)NCc2ccccn2)c1	.	?	-26.6	-17.8%	.
CCc1ccccc1OCC(=O)Nc1ccc(S(N)(=O)=O)cc1	23.4	0.8%	-19.2	5.8%	0.7
CC(=O)c1ccc(NC(=O)CN2CCN(S(=O)(=O)c3ccc4c(c3)OCCO4)CC2)cc1	.	.	12.8	.	.
